Assay results reported in PubChem BioAssay AID1851 (National Center for Advancing Translational Sciences (NCATS), 2009).
About 5,800 (36%) of roughly 16,000 compounds were called active. About 23% were inconclusive and are not listed. Some of the results follow. A number with no mark means an inactive call. The call rests on the fitted dose curve; in most records, active means well fitted curve in the direction sought with a large enough effect; inconclusive means small, poorly fitted or top-dose-only effect, or effect the other way; inactive means no such curve, though single readings can be large or run the other way.

target: Cytochrome P450 2C19 (Homo sapiens) (UniProt P33261); assay: Cytochrome panel assay with activity outcomes; settings: recombinant CYP, pro-luciferin dealkylation, luminescence, p450-cyp2c19; series mostly up to 57.1 µM
On the % scale 0 is the no-effect control and ±100 the full control effect.

Chain of Cytochrome P450 2C19 (Homo sapiens) (P33261 whole entry, looked up): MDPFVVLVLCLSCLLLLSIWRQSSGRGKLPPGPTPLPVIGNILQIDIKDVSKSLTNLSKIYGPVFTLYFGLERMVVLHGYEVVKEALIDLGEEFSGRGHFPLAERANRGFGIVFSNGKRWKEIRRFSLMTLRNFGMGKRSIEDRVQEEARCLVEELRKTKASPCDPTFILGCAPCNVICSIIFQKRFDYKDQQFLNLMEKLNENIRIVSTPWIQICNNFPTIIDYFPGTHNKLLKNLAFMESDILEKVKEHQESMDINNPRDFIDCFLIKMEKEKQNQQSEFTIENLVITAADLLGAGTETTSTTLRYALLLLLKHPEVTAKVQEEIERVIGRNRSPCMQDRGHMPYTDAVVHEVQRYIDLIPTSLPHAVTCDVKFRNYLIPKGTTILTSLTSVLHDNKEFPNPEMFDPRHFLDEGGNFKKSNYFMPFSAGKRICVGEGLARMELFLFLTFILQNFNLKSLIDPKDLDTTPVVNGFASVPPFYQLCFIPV

Row | Structure (SMILES) | AC50 | activity, negative = inhibition
1 | Nc1ncnc2c1ncn2[C@H]1O[C@@H](C(=O)O)[C@@H](O)[C@H]1O |  | -9.53% [at 11.4 µM]
2 | CCOC(=O)c1cnc(-c2ccccc2)nc1Oc1ccccc1 | 14.1 µM (active) | 
3 | CCn1c(N2CCN(C(=O)Nc3ccc(F)cc3)CC2)nc2ccccc21 | 31.6 µM (active) | 
4 | N#Cc1cccc(-c2nc3cnc(N4CCNCC4)nc3n(C3CC3)c2=O)c1 | inactive | 
5 | CCN(CC)CCOC(=O)c1ccc(N)cc1 | inactive | 
6 | Clc1cccc(N/N=C/c2ccc(N3CCOCC3)cc2)c1 | 10 µM (active) | 
7 | O=C1C(Cc2ccccc2)SC(=Nc2ccccc2)N1c1ccccc1 (stereo unspecified) | 3.16 µM (active) | 
8 | O=C(Oc1ccccc1)N1CCC2(CCCN(c3ccccc3)C2)CC1 | 15.8 µM (active) | 
9 | CN(C)CCNc1oc(COc2ccc(Cl)cc2Cl)nc1C#N | inactive | 
10 | CCn1c(SCC(=O)N/N=C/C=C\c2ccccc2[N+](=O)[O-])nnc1-c1ccccc1 | 14.1 µM (active) | 
11 | c1ccc2cc(Sc3ncnc4c3oc3ccccc34)ccc2c1 | 2 µM (active) | 
12 | CC1=C(C(=O)NCCN2CCN(C)CC2)C2(CCC(C)CC2)OC1=O (stereo unspecified) | inactive | 
13 | C[C@@H](CN(C)C)CN1c2ccccc2CCc2ccccc21 | inactive | 
14 | Cn1c(=O)cc(OCC(=O)NCc2cccnc2)c2ccccc21 | inactive | 
15 | NCCSSCCN | inactive | 
16 | Clc1ccc2c(NCCNC3CCCCC3)ccnc2c1 |  | 41% [at 11.4 µM]
17 | Cc1cc(C)nc(SCc2nnc(SCC(N)=O)n2Cc2ccco2)n1 | inactive | 
18 | CC(=O)Nc1ccc(C(=O)NNC(=O)CCc2ccccc2)cc1 | inactive | 
19 | COc1ccc(CNc2ncnc3ccc(-c4cccc(NS(C)(=O)=O)c4)cc23)c(OC)c1 | 2.51 µM (active) | 
20 | CN(C)c1ccc(/C=C2\SC(=S)N(Nc3ncc(C(F)(F)F)cc3Cl)C2=O)cc1 | 20 µM (active) | 
21 | CN(C)C(=N)N=C(N)N | inactive | 
22 | CCOC(=O)c1c(NC(=O)c2ccc(N3CCOCC3)c([N+](=O)[O-])c2)sc(C)c1C | inactive | 
23 | CCOc1ccc(OCc2ccc(C(=O)NCc3cccnc3)o2)cc1 | 22.4 µM (active) | 
24 | CC(=O)Oc1cc(C(C)C)c(OCCN(C)C)cc1C | inactive | 
25 | COc1ccc(OC)c(C(=O)CSc2nnc(Cc3cccs3)n2CCc2ccccc2)c1 | 1.78 µM (active) | 
26 | COc1ccccc1CNc1ccnc(-c2cccc(C#N)c2)n1 | 3.98 µM (active) | 
